Assay results from PubChem BioAssay AID504725 (Broad Institute, 2011).
Potency and affinity values are given separately.

What follows are molecules tested against KSHV LANA C-terminal domain (residues 932-1162) binding to LBS DNA (UniProt O40947) (assay: KSHV LANA DNA-binding disruption – biochemical, fluorescence polarization, cherry-picked samples, dose response (AID 504725)). Conditions: MBP-C-LANA / FAM-LBS DNA fluorescence polarization, percent change from plate compound-well median; series mostly up to 35 µM; activity change, negative = inhibition: at the top concentration; call rule not given here.

Activity change, negative = inhibition, inactive:
NC(=S)COc1ccccc1 3.96%
COc1cc(C(=O)O)cc(NC(=O)c2ccco2)c1OC -2.4%
COCCN(C(=O)CN1CCCc2ccccc21)c1c(N)n(Cc2ccccc2)c(=O)[nH]c1=O 4.91%
CC(OC(=O)CCN1C(=O)C2CC=CCC2C1=O)C(=O)Nc1ccc(F)cc1 (stereo not drawn) -1.54%
Cc1cc(C)n(CC(=O)NNC(=O)CC(C)c2ccccc2)n1 (stereo not drawn) -4.12%
CCOC(=O)c1c(C)n(C)c2ccc(OCCN(C)C)cc12 -3.37%
COc1ccc(/C=C/c2cc(C(F)(F)F)[nH]c(=O)n2)cc1OC 1.17%
CCc1ccc(N2CC(C(=O)OCC(=O)N(CC)c3c(N)n(Cc4ccccc4)c(=O)[nH]c3=O)CC2=O)cc1 (stereo not drawn) -2.35%
Cc1ccc(C(=O)CCC(=O)Nc2ncccc2C)cc1 2.21%
C=CCNC(=S)N1CCN(S(=O)(=O)c2ccc(C)cc2)CC1 0.05%
Cc1ccc(S(=O)(=O)/N=C/c2ccc(N(C)C)cc2)cc1 -1.14%
NNc1nc2sc3c(c2c(=O)n1C1CCCCC1)CCN(Cc1ccccc1)C3 -4.12%
O=C(/C=C/c1ccco1)Nc1ccccc1C(=O)Nc1cccc(C(=O)O)c1 -17%
CSC(=NS(=O)(=O)c1ccc(N)cc1)NS(=O)(=O)c1cccs1 -0.26%
CCc1noc(C)c1C(=O)N1CCCC(N2CCN(c3ccc(F)cc3)CC2)C1 (stereo not drawn) 0.418%
COc1cccc(NC(=O)CN(C)C(=O)c2cc3ccccc3cc2OC)c1 1.7%
O=C(NC1CCCCC1)c1cc([N+](=O)[O-])ccc1N1CCOCC1 0.014%
CCCCN(C(=O)CSc1nnc(-c2ccc(Cl)cc2)o1)c1c(N)n(CC(C)C)c(=O)[nH]c1=O 2.06%
